Measured values taken from ChEMBL document CHEMBL3988442, “University of Dundee, Small-Polar-MMV Screening Library” (2021).
The whole screen tested about 48,000 compounds, of which about 13,000 (27%) showed an effect of 50% or more. This is one part of the list.

tested on: Wolbachia pipientis; experiment: Anti-Wolbachia Cell-Based Screen; assay type: functional; parameters: scale not given: in the data most compounds retested in dose-response had high values; settings: 5 µM

| Compound | Percent Effect |
| --- | --- |
| CN1CCN(c2ncnc3c2CCN(S(=O)(=O)C2CC2)CC3)CC1.O=C(O)C(F)(F)F | 114.5% |
| O=C(N1CCOCC1)N1C[C@H]2CC[C@@H]1CN(C1Cc3ccccc3C1)C2 | 12.43% |
| O=C(NCCC(=O)N1CCCc2ccccc21)c1ccc(F)cc1F | 138.5% |
| Cc1ncc(-c2ccnc(NCCO)n2)c(C2CCCCC2)n1 | 70.45% |
| CN(CC(=O)N(C)C1CC1)C1CCN(c2ccc(Cl)cc2)CC1 | -1.318% |
| Cc1ccc2c(c1)c(CNC(=O)C1CCN(CC(N)=O)CC1)nn2C | 11.07% |
| CC(=O)N1CCN(CCCSCc2ccccc2)CC1 | -1.866% |
| Cc1ccsc1C(=O)N1CCCc2c(c(=O)n(C)n2C)C1 | 9.7% |
| COC(=O)CCNC(=O)c1ccc(OCc2ccccc2)nc1 | 0.7688% |
| COc1cccc(Nc2nc(C3CCNCC3)c3ccccn23)c1.Cl | 85.66% |
| O=C(NCC(O)COc1ccccc1)C1(c2ccc(F)cc2)CC1 (stereo not given) | -6.241% |
| Cn1cc(CN2CCc3ncn(C)c3C2COCc2ccccc2)cn1 (stereo not given) | 0.114% |
| COCCNC(=O)[C@H]1C[C@H]2OCC[C@H]2N(Cc2ccoc2)C1.O=C(O)C(F)(F)F | 2.424% |
| Cc1ncc2c(n1)CCCC2NC(=O)c1ccccc1Cn1cncn1 (stereo not given) | -4.956% |
| COc1ccc(-c2nc(CN3CCCS3(=O)=O)co2)cc1 | -14.94% |
| CC(=O)Nc1cccc2c1ccn2CC(=O)Nc1nc[nH]n1 | 99.64% |
| COCc1nc2nc(O)c3c(n2n1)NC(=O)CC3c1ccccc1Cl (stereo not given) | -6.394% |
| O=C(NCCNc1ncccn1)c1ccc(-c2ccco2)[nH]c1=O | 7.88% |
| COc1cccc(-c2ncc(CN3CCOCC(O)C3)s2)c1 (stereo not given) | -5.443% |
| O=C(CCN1CCCN(c2nccs2)CC1)Nc1ccccc1 | 4.493% |
| CC(=O)N(CCc1ccccc1)CC(=O)NC1(C#N)CC1 | -30.59% |
| CC1CCN(C)c2ccccc2N1C(=O)c1ccn(C)c(=O)c1 (stereo not given) | -9.489% |

| Compound | Percent Effect |
| --- | --- |
| CCOCC1CN(C(=O)c2ccncc2)Cc2nn(C)cc21.O=C(O)C(F)(F)F (stereo not given) | -7.804% |
| CCCN(C)C(=O)c1cc(Br)cc(S(=O)(=O)N2CCOCC2)c1F | 6.063% |
| COc1cccc2c1OCC(C(=O)NCCn1nc(C)c(Cl)c1C)C2 (stereo not given) | -38.77% |
| CN1Cc2ccccc2CC1C(=O)N1CCN(CCS(C)(=O)=O)CC1 (stereo not given) | 0.38% |
| CC(C)c1noc(CS(=O)(=O)CC(=O)NCC(F)(F)F)n1 | -6.707% |
| Cc1cnc(N2C[C@H]3C[C@H](C(=O)N4CCN(C)CC4)N(C)[C@H]3C2)nc1.O=C(O)C(F)(F)F.O=C(O)C(F)(F)F.O=C(O)C(F)(F)F | 1.417% |
| Cc1oc(C(=O)Nc2cccc(Cl)c2C)cc1S(N)(=O)=O | 64.05% |
| Cc1noc(C(C)N2CCN(c3ncnc4sccc34)CC2)n1 (stereo not given) | -36.26% |
| O=C(c1cnc(C2CC2)s1)N1CCCCC1Cn1cccn1 (stereo not given) | 5.861% |
| O=C(Cc1ccccc1)NCc1ccc(-c2ccccc2C(=O)O)cn1 | 101.1% |
| Cc1nc(C2CCCN(C(=O)c3cccc4c3OCO4)C2)no1 (stereo not given) | 12.92% |
| CCOc1ccc(NC(=O)Nc2cc(N3CCCCC3)ncn2)cc1 | 16.35% |
| Cn1nnnc1SCCNC(=O)c1cccc2ccnn12 | 0.6807% |
| O=C(NCCc1ccncc1)C1CCN(Cc2ccco2)CC1 | 7.688% |
| CCCC(=O)NC1CCCN(c2cncc(Br)c2)C1 (stereo not given) | 2.547% |
| COCc1cccc(NC(=O)NCc2ncc(C)c(OC)c2C)c1 | -10.08% |
| Cc1cnc(-c2nc(O)c3c(n2)CN(C(=O)CC2CCCC2)CC3)cn1 | 148.5% |
| O=C1NCC(C(=O)N(Cc2cccc(Br)c2)C2CC2)N1 (stereo not given) | 3.322% |
| COCCOCc1cccc(NC(=O)N2CCCC2c2ccncc2)c1 (stereo not given) | 1.869% |
| CCNc1cc2c(nn1)CCN(C(=O)CCc1c(C)noc1C)C2 | 85.75% |
| Cc1cc(CNC(=O)CCc2ccc(S(N)(=O)=O)cc2)no1 | -2.333% |
| C[C@H]1CC[C@H](C(=O)N2CCC(n3cc(C4(O)CCCC4)nn3)CC2)CC1 | 3.706% |

| Compound | Percent Effect |
| --- | --- |
| CC(=O)N1CCCN(C(=O)Nc2ccccc2N2CCOC2=O)CC1 | -24.88% |
| Cc1ncc(S(C)(=O)=O)c(N(C)CCCc2cnn(C)c2)n1 | 106.8% |
| Cc1cccc(CN2CCC(c3nnc(-c4scnc4C)o3)CC2)c1 | 109.5% |
| CCc1ccc(CN2CC[C@H]3[C@H]2CC(=O)N3Cc2cccc(C)n2)o1.O=C(O)C(F)(F)F.O=C(O)C(F)(F)F | 105.5% |
| O=C(O)C1(Oc2ccccc2)CCN(c2ccncc2)CC1 | -10.06% |
| COc1ccc2c(c1)OCC(Cc1cncc(N)c1)C2 (stereo not given) | -0.2819% |
| c1ccc(N2CCOCC3(CCCN(c4nccs4)C3)C2)nc1 (stereo not given) | 105.2% |
| COC1COC2(CCN(Cc3ccco3)CC2)C1 (stereo not given) | -9.93% |
| Cc1cc(NC(=O)Cc2ccccc2O)cnc1N1CCCCC1 | 13.35% |
| CCN(CC1CCOC1)C(=O)Nc1ccc(-n2cncn2)nc1 (stereo not given) | -5.162% |
| CCN1CCC(N2C[C@@H](C(=O)O)[C@H](c3cccc(OC)c3)C2)CC1 | 12.25% |
| CN1CCN(c2ncccc2CNc2ncccc2C#N)CC1 | 1.331% |
| CCOc1ccccc1N(C)Cc1nccn1C | -5.564% |
| CC(=O)N(Cc1noc(C)n1)C1CCN(Cc2cc(C)on2)C1 (stereo not given) | 0.668% |
| CCCc1noc(CCC(=O)N2CCCC2c2noc(C3CC3)n2)n1 (stereo not given) | -5.991% |
| CC(C)NC(=O)N1CCC2(CC(C(=O)NCc3cccnc3)=NO2)C1 (stereo not given) | -3.064% |
| CC(C)(C)c1ncc(C(=O)NCCNC(=O)c2ccc(O)cc2)s1 | 102.8% |
| Cc1ccc(-c2ccnc(NC(C)c3n[nH]c(C)n3)n2)c(C)n1 (stereo not given) | -0.9271% |
| OC1(CNCc2noc(Cc3ccccc3)n2)CNCCOC1 (stereo not given) | 7.869% |
| Cc1ccsc1C(=O)N1Cc2ncn(C)c2C(COCC2CC2)C1.O=C(O)C(F)(F)F (stereo not given) | 46.58% |
| COc1ccc2c(c1)Cc1c-2nc(N)c(C#N)c1C1CCOC1 (stereo not given) | 55.98% |
